Data: PubChem BioAssay (Tox21)
Inconclusive results are not listed. Calls of active or inactive are those of the source. Unless noted, the call rests on the fitted dose curve; in most records, active means well fitted curve in the direction sought with a large enough effect in the repeat runs; inconclusive means weak or mixed curves; inactive means no such curve, though single readings can be large; an effect the other way counts as inactive or inconclusive.

Experiments:
[1] = qHTS assay for small molecules that induce genotoxicity in human embryonic kidney cells expressing luciferase-tagged ATAD5 (AID 651632); further: on the % scale 0 is the no-effect control and ±100 the full control effect; nearly all actives have a fitted effect of over 15% in size
In short: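 Cells were seeded at 2,000 per well, dosed with compound, and incubated 16 hr at 37C in 5% CO2. Luciferase activity was then quantified after a 30 min room-temperature incubation with Amplite.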

[2] = qHTS assay for small molecules that induce genotoxicity in human embryonic kidney cells expressing luciferase-tagged ATAD5 - cell viability (AID 651634; calls by dose curve; further: nearly all actives have a fitted effect of over 25% in size; further: potency means the concentration at half of the fitted maximal effect)
In short: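 Cells (HEK293T, luciferase-tagged ATAD5) are seeded at 2,000 per well, dosed with compound or DMSO vehicle, and incubated 15.5 hr at 37C and 5% CO2. CellTiter-Fluor is added for 30 min before fluorescence is measured.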

[3] = qHTS assay for small molecule disruptors of the mitochondrial membrane potential - cell viability (AID 720634; calls by dose curve;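 further: human HepG2 liver cancer cells; series mostly up to about 83 µM; on the % scale 0 is the no-effect control and ±100 the full control effect; nearly all actives have a fitted effect of over 20% in size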)
In short: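 Cytotoxicity was measured by ATP quantitation in HepG2 wells that had first been treated with compound for 1 hr and stained with m-MPI dye; CellTiter-Glo incubation was 30 min at room temperature.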

[4] = qHTS assay to test for compound auto fluorescence at 590 nm (red) in HepG2 cells (AID 720674); further: on the % scale 0 is the no-effect control and ±100 the full control effect
In short: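 We screened compounds on adherent HepG2 cells, incubating them for an hour at 37 C in 5% CO2 before reading emission at 590 nm under 540 nm excitation; values reflect equivalence to Rose Bengal sodium fluorescence.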

[5] = qHTS assay to test for compound auto fluorescence at 535 nm (green) in HepG2 cells (AID 720675); further: on the % scale 0 is the no-effect control and ±100 the full control effect
[6] = qHTS assay to test for compound auto fluorescence at 460 nm (blue) in HEK293 cells (AID 720678); further: on the % scale 0 is the no-effect control and ±100 the full control effect
In short: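 Blue-channel (Ex/Em 405/460 nm) intensity measured in HEK293 cultures after overnight compound exposure at 37C; signal expressed relative to triamterene. Cells plated 2,000 per well in 10% dialyzed FBS medium and allowed 4-5 hr to attach.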

[7] = qHTS assay to test for compound auto fluorescence at 590 nm (red) in HEK293 cells (AID 720679); further: on the % scale 0 is the no-effect control and ±100 the full control effect
In short: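 Red-channel autofluorescence (Ex/Em 540/590 nm; Rose Bengal sodium reference) was measured after overnight 37C, 5% CO2 exposure of attached HEK293 cells, 2,000 per well in medium with 10% dialyzed FBS.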

[8] = qHTS assay to test for compound auto fluorescence at 535 nm (green) in HEK293 cells (AID 720680); further: on the % scale 0 is the no-effect control and ±100 the full control effect
[9] = qHTS assay to test for compound auto fluorescence at 460 nm (blue) in HEK293 cell free culture (AID 720681); further: on the % scale 0 is the no-effect control and ±100 the full control effect
In short: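 Blue fluorescence (Ex 405/Em 460 nm, triamterene-equivalent) was read immediately after pin transfer of compound or DMSO into medium (DMEM, 10% FBS) without cells.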

[10] = qHTS assay to test for compound auto fluorescence at 590 nm (red) in HEK293 cell free culture (AID 720683); further: on the % scale 0 is the no-effect control and ±100 the full control effect
In short: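 Red-channel autofluorescence of compounds in culture medium (DMEM, 10% FBS), no cells, measured at 540/590 nm. Rose Bengal sodium is the reference fluorophore for equivalence.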

[11] = qHTS assay to test for compound auto fluorescence at 590 nm (red) in HepG2 cell free culture (AID 720684); further: on the % scale 0 is the no-effect control and ±100 the full control effect
In short: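 No cells present: MEM + 10% FBS only. Compound pinned in, red label read (540/590 nm). Activity = fluorescence equivalent to Rose Bengal sodium.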

[12] = qHTS assay to test for compound auto fluorescence at 460 nm (blue) in HepG2 cell free culture (AID 720685); further: on the % scale 0 is the no-effect control and ±100 the full control effect
In short: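 Cell-free plates of MEM plus 10% FBS received 23 nL compound or DMSO vehicle; blue-channel (405/460 nm) intensity scored against triamterene as reference fluorophore.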

[13] = qHTS assay to test for compound auto fluorescence at 535 nm (green) in HepG2 cell free culture (AID 720686); further: on the % scale 0 is the no-effect control and ±100 the full control effect
[14] = qHTS assay to test for compound auto fluorescence at 460 nm (blue) in HepG2 cells (AID 720687); further: on the % scale 0 is the no-effect control and ±100 the full control effect
In short: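 Blue-channel autofluorescence (Ex/Em 405/460 nm, triamterene-equivalent) was measured after 1 hr compound exposure at 37 C, 5% CO2. Cells were HepG2, plated overnight at 37 C in MEM plus 10% FBS.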

[15] = qHTS assay to test for compound auto fluorescence at 535 nm (green) in HEK293 cell free culture (AID 720682); further: on the % scale 0 is the no-effect control and ±100 the full control effect
In short: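 DMEM + 10% FBS, cell-free; cpd or DMSO pinned in; Ex485/Em535 read; output as fluorescein-equivalent signal.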

[16] = biological target: Glucocorticoid receptor (Homo sapiens) (UniProt P04150); test: qHTS assay to identify small molecule antagonists of the glucocorticoid receptor (GR) signaling pathway (AID 720692; active means well fitted inhibition curve with a large enough effect in the signal ratio in the repeat runs, not every such curve was filed as active; the % refers to the signal ratio; further: potency means the concentration at half of the fitted maximal effect)
Chain of Glucocorticoid receptor (Homo sapiens) (P04150 whole entry, looked up): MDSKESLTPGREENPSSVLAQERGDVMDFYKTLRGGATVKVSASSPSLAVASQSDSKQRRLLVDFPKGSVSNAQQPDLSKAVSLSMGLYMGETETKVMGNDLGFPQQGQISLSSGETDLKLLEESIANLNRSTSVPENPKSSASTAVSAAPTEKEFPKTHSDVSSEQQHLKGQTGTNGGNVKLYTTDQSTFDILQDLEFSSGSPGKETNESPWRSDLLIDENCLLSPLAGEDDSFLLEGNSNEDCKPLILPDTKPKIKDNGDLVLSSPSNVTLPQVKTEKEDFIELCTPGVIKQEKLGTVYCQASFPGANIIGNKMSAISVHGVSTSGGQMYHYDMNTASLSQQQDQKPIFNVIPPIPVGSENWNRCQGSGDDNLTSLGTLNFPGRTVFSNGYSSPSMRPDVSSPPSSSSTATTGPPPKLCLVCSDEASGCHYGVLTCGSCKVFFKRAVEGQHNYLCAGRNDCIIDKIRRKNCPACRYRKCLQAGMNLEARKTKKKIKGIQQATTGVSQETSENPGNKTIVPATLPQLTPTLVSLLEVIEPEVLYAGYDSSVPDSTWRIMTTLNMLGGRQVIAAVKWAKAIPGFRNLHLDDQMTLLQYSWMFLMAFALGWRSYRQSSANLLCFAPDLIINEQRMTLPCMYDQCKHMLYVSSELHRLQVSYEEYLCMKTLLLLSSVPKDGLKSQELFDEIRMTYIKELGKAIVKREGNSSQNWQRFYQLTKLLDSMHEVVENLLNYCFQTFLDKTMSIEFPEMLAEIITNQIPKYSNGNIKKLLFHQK
In short: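 Antagonism was scored as loss of dexamethasone-driven (5 nM final) reporter signal in HeLa cells bearing a glucocorticoid response element–beta-lactamase construct, after 18 h compound exposure at 37 C and 2 h FRET substrate loading.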

O=C1NCCN1CCN1CCC(c2cn(-c3ccc(F)cc3)c3ccc(Cl)cc23)CC1
active: Potency [2] 29.8 µM
inactive: Potency [1] | Potency [3] | Potency [4] | Potency [5] | Potency [6] | Potency [7] | Potency [8] | Potency [9] | Potency [10] | Potency [11] | Potency [12] | Potency [13] | Potency [14]

COc1cccc(CCc2ccccc2OCC(CN(C)C)OC(=O)CCC(=O)O)c1 (stereo not drawn)
inactive: Potency [1] | Potency [2] | Potency [3] | Potency [4] | Potency [5] | Potency [6] | Potency [7] | Potency [8] | Potency [9] | Potency [10] | Potency [11] | Potency [12] | Potency [13] | Potency [14]

COc1cc(C(C)C)c2c(c1)S(=O)(=O)N(COc1cc(=O)n3cccc(OCCN4CCCCC4)c3n1)C2=O
active: Potency [16] 10.4 µM
inactive: Potency [1] | Potency [2] | Potency [3] | fluorescence, relative to Rose Bengal [4] 0.436% [at 18.6 µM] | fluorescence, % of fluorescein control [5] -0.0646% [at 18.6 µM] | fluorescence, % of triamterene [6] 0.0293% [at 18.6 µM] | fluorescence, % of fluorescent control [7] 0.266% [at 18.6 µM] | fluorescence, % of fluorescent control [9] -0.0582% [at 18.6 µM] | activity change [15] -0.182% [at 18.6 µM, hits give high values] | fluorescence, % of fluorescent control [10] 0.355% [at 18.6 µM] | fluorescence, % of Rose Bengal [11] -0.164% [at 18.6 µM] | fluorescence, % of fluorescent control [12] -0.155% [at 18.6 µM] | fluorescence, % of fluorescein control [13] -0.0973% [at 18.6 µM] | fluorescence, % of fluorescent control [14] 0.0401% [at 18.6 µM]
